Laboratory results as given in PubChem BioAssay (NCI).
Several values for one entry are separate records, joined by “and”; a condition that tells them apart may be missing. Identical values can stand only once. Compounds without any hit were thinned out: in the full panel of roughly 83,000, 20% have a hit.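 Cells were grown in 96-well plates and exposed to the test compound at a single concentration for 48 hours; results are reported as percent growth, with values below 10 considered active.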 Unmarked numbers belong to inactive results. Activity calls are given as the source filed them.

Tested on: MDA-MB-468 breast
Test: NCI-60 one-dose screen, 48 h (100 = growth as untreated, 0 = no growth, -100 = all killed)
Details: 10 µM unless noted

| Structure (SMILES) | growth |
| --- | --- |
| CC(=O)O[C@@H]1CC2C(C)(C)CCCC2(C)C2=C1C(=O)C(C(C)C)=CC2=O (stereo not given in full) | -35.6% (active) |
| CC(C)=CCCC(C)c1ccc(C)c2c1OCN(CCCCCO)C2 (stereo not given) | 90% |
| C/C(=N\NC(=O)CSc1nc2sc3c(c2c(=O)n1-c1ccccc1)CCC(C)C3)c1ccc(Cl)cc1 (stereo not given) | -28% (active) |
| COc1ccc(OC)c(/C=C2\Oc3cc(OCCN4CCC(Cc5ccccc5)CC4)ccc3C2=O)c1 | 64.8% |
| N#CCCCCCn1c2ccccc2c2c3c(c4c5ccccc5n(CCCCCC#N)c4c21)C(=O)N(O)C3=O | 87.8% |
| CC(c1ccccc1)N1C(=O)/C(=C/c2csc(C#N)n2)SC1=S (stereo not given) | 63.5% |
| N#Cc1c(-c2ccc(O)cc2)c2c(N)nn(-c3ccccc3)c2[nH]c1=O | 111% |
| Cn1cc(-c2csc(-c3c[nH]c4ncccc34)n2)c2cc(F)cnc21 | -16% (active) |
| O=C(/C=C/c1cc(-c2ccc3c(c2)OCO3)n[nH]1)c1ccc2c(c1)OCO2 | 77.2% |
| CCOC(=O)C1=C(Nc2ccc(Br)cc2)C(=O)N(CC)C1 | 101% |
| O=C(O)C1C2C=CC(C2)C1C(=O)O (stereo not given) | 119% and 22.9% and 92.2% |
| CC(C)(C)[Si](C)(C)OC1[C@@H](CNC(=O)NC(=O)CCl)O[C@@H](n2cnc3c(N)ncnc32)[C@H]1O[Si](C)(C)C(C)(C)C (stereo not given in full) | -2.45% (active) |
| CC(C)c1ccc2occ(C=C3C(=O)NC(=O)NC3=O)c(=O)c2c1 | 96.9% |
| CSCCCNC(=O)c1ccc2c(c1)/C(=C/c1[nH]c(C)cc1C)C(=O)N2 | 42.7% |
| C=C1C(=O)O[C@H]2[C@H]1CC/C(COC(=O)NCCc1ccc(OC)cc1)=C\CC[C@@]1(C)O[C@@H]21 | -2.57% (active) |
| NC(=NCc1ccccc1)C(N=Nc1ccccc1)C(=O)NCc1ccccc1 (stereo not given) | 55.3% |
| Cc1cc(C)cc(OCC(=O)O)c1 | 131% |
| COc1ccc(-c2nc(-c3nc4cc(C)c(C)cc4[nH]3)cc3c2[nH]c2ccccc23)cc1 | -27.7% (active) |
| Cc1ccc(NC2=C(Cl)C(=O)c3nc(C)ccc3C2=O)cc1 | -81.9% (active) |
| Cn1c2ccccc2c2c3c(c4c5cc(Br)ccc5n(C)c4c21)C(=O)N(O)C3=O | -0.278% (active) |

| Structure (SMILES) | growth |
| --- | --- |
| COc1ccc(-c2cn3c(-c4ccc(OC)cc4)cnc3c(Oc3ccc4c(C)cc(=O)oc4c3)n2)cc1 | 43.9% |
| O=c1oc2cc(OS(=O)(=O)C3CC3)ccc2c2c1CCCCCC2 | 39% |
| COc1ccc2c(c1)Oc1nc(N)c(C#N)c(N)c1C2Sc1ccc(O)cc1 (stereo not given) | 18.8% |
| C#CCn1c(-c2cccc(OCCCCl)c2)nc2c1c(=O)n(C)c(=O)n2C | 71.6% |
| C#Cc1cc(C(=O)Nc2ccc(CNCCN3CCOCC3)c(C(F)(F)F)c2)ccc1C | 82.8% |
| Oc1ccc(/C=N/N=C2c3ccccc3-c3ccccc32)c(O)c1 | -1.47% (active) |
| CCCCCn1ncc(-c2c(O)c(O)cc3c(O)c(-c4c(C)cc5c(-c6cnn(CCCCC)n6)c(O)c(O)cc5c4O)c(C)cc23)n1 | -2.7% (active) |
| CC(=O)Nc1cccc(-n2c(=O)n(C3CC3)c(=O)c3c(Nc4ccc(I)cc4F)n(C)c(=O)c(C)c32)c1 | 77.2% |
| COc1ccc(N2CCN(Cc3cc(C(=O)/C=C/c4c[nH]c5ccccc45)ccc3O)CC2)cc1 | 99.5% |
| CC(=O)c1sc(-c2ccccc2)cc1N | 91.7% |
| Brc1cccc(/C=N/Nc2nc(N/N=C/c3cccc(Br)c3)nc(N3CCOCC3)n2)c1 | 1.09% (active) |
| C#C[C@]1(O)CC[C@H]2[C@@H]3CC=C4c5sc(Nc6ccncc6)nc5CC[C@]4(C)[C@H]3CC[C@@]21C | -26.2% (active) |
| CCC12CCC[N+]3([O-])CCC4(C(=Nc5ccccc54)C(O)(C(=O)OC)C1)C23 (stereo not given) | 112% |
| C=C(C)[C@@H]1CC[C@]2(COCCCNCCCN)CC[C@]3(C)[C@H](CC[C@@H]4[C@@]5(C)CC[C@H](O)C(C)(C)[C@@H]5CC[C@]43C)[C@@H]12 | -81.6% (active) |
| O=C(NC(=S)Nc1cccc(NC(=S)NC(=O)c2ccccc2)c1)c1ccccc1 | 98.5% |
| COc1ccc(C(=O)c2cc(C)c(OC)c(C)c2)cc1OC(=O)CCl | 37.7% |
| O=C(CCCCNC(=O)c1cc(=O)c(O)co1)Nc1ccccc1 | 35% |
| COc1ccc(OC)c(C(=O)/C=C/c2cc3c(c(OC)c2OC)OCO3)c1 | 33.5% |
| CC1CCN(Cc2ccc(NC(=O)c3cc4ccc5cccnc5c4[nH]3)cc2)CC1 | 21% |
| CCc1c(C)c2cc3c(c(C)c2oc1=O)OCC(=O)N3 | 69.4% |
